# From PubChem BioAssay
# A selection: hits, their analogues and other compounds. The true share with any hit is near 22%.
# Pf growth 96h: Primary qHTS for delayed death inhibitors of the malarial parasite plastid, 96 hour incubation; P. falciparum luciferase reporter growth, 96 h; Potency, µM (top dose mostly 28.7 µM), for inactives: at the highest dose activity change, negative = inhibition, usual class: inhibitors; actives 6.9% (n = 320,000); further: potency means the concentration at half of the fitted maximal effect; on the % scale 0 is the no-effect control and ±100 the full control effect
#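 Delayed-death screen, second-generation endpoint: infected erythrocytes, 2% hematocrit, 0.05% parasitemia final; 96 hours at 37 C, 5% CO2; luciferase detection reagent; luminescence decrease equals reduced growth.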
# LmPK inhibitor: qHTS Assay for Inhibitors of Leishmania Mexicana Pyruvate Kinase (LmPK) | Potency, µM (doses to about 57.5 µM), inactives show at the highest dose activity change, negative = inhibition, usual class: inhibitors | AID 1721, 2009 | actives 0.37% (n = 290,000) | purified LmPK, Kinase-Glo ATP luminescence, 1 h | Q27686; further: potency means the concentration at half of the fitted maximal effect; on the % scale 0 is the no-effect control and ±100 the full control effect
# Target sequence (Q27686 whole entry, looked up): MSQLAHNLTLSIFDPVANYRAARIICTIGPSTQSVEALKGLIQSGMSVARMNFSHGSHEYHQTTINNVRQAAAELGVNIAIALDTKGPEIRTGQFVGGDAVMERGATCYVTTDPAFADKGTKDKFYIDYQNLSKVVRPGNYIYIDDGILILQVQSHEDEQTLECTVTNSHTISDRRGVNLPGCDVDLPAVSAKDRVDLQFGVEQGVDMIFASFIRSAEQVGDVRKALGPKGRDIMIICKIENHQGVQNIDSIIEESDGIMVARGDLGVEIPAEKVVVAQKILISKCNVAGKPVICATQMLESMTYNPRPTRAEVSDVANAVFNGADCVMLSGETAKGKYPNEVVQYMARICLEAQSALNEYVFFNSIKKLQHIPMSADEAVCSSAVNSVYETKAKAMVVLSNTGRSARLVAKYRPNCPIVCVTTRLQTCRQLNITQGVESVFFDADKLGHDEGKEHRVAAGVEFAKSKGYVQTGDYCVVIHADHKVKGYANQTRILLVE
#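 Kinase-Glo luminescence read after 1 h RT reaction of 0.1 nM LmPK with 0.5 mM PEP and 0.1 mM ADP. Activity scaled between uninhibited and enzyme-free controls.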
# Cycloheximide cs: Cycloheximide Counterscreen for Small Molecule Inhibitors of Shiga Toxin; cell reporter, cycloheximide protein synthesis inhibition counterscreen; max response, %; actives 12% (n = 300,000); AID 2314, 2010; in the data active means max response mostly above about 13%, no sharp cut-off; inactive means mostly below about 14%; further: read at 38.3 µM for the half of the compounds with a filed dose; 0% is about no effect
# Shiga toxin inh: A qHTS for Small Molecule Inhibitors of Shiga Toxin; Vero cells, Shiga toxin protein synthesis inhibition reporter; inhibition, % at 38.7 µM; actives 9.2% (n = 290,000); in the data active means inhibition mostly above about 28%, no sharp cut-off; inactive means mostly below about 43%; further: 0% is about no effect
# Pf growth 48h: Primary qHTS for delayed death inhibitors of the malarial parasite plastid, 48 hour incubation; P. falciparum luciferase growth in erythrocytes, 48 h; Potency, µM (doses to about 28.7 µM), for inactives: top-dose activity change, negative = inhibition, most hits filed as inhibitors; actives 5.9% (n = 310,000); AID 504832, 2011; further: potency means the concentration at half of the fitted maximal effect; on the % scale 0 is the no-effect control and ±100 the full control effect
#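 Cell-based growth assay: transgenic P. falciparum expressing firefly luciferase, cultured in red cells within RPMI 1640 containing 0.5% w/v Albumax, 24 mM bicarbonate and gentamycin. A drop in luciferase activity indicates inhibition.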
# Numbers without * were called inactive; ? = inconclusive; . = no result shown; [ ] = remark or other dose. Unless noted, the call rests on the fitted dose curve; in most records, active means well fitted inhibition curve with a large enough effect; inconclusive means small, poorly fitted or top-dose-only effect, or another doubt; inactive means no such curve, though single readings can be large or run the other way.
SMILES,Pf growth 96h,LmPK inhibitor,Cycloheximide cs,Shiga toxin inh,Pf growth 48h
COc1ccc(CC(=O)Nc2ccc(S(=O)(=O)N3CCN(C)CC3)cc2)cc1,?,.,.,.,-11%
COc1ccccc1N1C(=O)NC(=O)/C(=C/c2ccc3c(c2)Cc2ccccc2-3)C1=O,37%,2%,12,45*,13%
O=C(NC1CCCC1)C1CCCN1C(=O)Nc1ccccc1 (stereo not drawn),1%[5.75 µM],-4%,-4,-13,6%
COc1cc(C(=O)NCCOc2cc(C)ccc2C(C)C)cc(OC)c1OC,91%,5%,-1,-5,1%[0.00184 µM]
COc1ccccc1C(=O)Nc1cccc2cccnc12,-35%,0%,39*,42,35%
CCN(CC)S(=O)(=O)c1ccc(S(=O)(=O)N2CCC(N3CCCCC3)CC2)cc1,386%,0%,-5,11,-4%
O=C(Nc1ccc(Cl)cc1C(=O)c1ccccc1)c1ccccc1,0%,1%,-5,-14,13%
CCOC(=O)C(N)CSC1CC(=O)N(c2ccc(C(=O)OC)cc2)C1=O (stereo not drawn),5.2µM*,0%,1,-10,54%
CCOc1ccc(OCC)c(-c2c(=O)n(OCc3ccccc3Br)c3ccccc3[n+]2[O-])c1,9.3µM*,2%,8,-2,?
O=C(COc1ccccc1Cl)NC(=S)N1CCc2ccccc21,?,-4%,50*,57,44%
CC(C)(C)c1ccc(/C=N/NC(=O)c2ccccn2)cc1,?,-15%,38*,42*,159%
Cc1ccc(C(=O)Nc2ccc3nc(C)sc3c2)s1,.,2%,43*,112*,57%
CCC(CC)C(=O)NN(C(=O)c1ccncc1)C1CC(=O)N(c2ccccc2)C1=O (stereo not drawn),14%,-1%,-2,-3,10%
Cc1ccc2c(c1)-c1nc3ccccc3cc1C2=NC1CCCCC1,53%,-10%,55*,85*,130%
Cc1ccc(S(=O)(=O)N2CCN(C(=O)CN3C(=O)c4ccc([N+](=O)[O-])cc4C3=O)CC2)c(C)c1,19%,.,.,.,19%
CN(CC(=O)NCc1ccco1)CC(=O)Nc1cc(S(C)(=O)=O)ccc1Cl,8%,.,.,.,24%
C/C(=N/NC(=O)c1ccncc1)c1c[nH]c2ccccc12,?,-8%,7,48,4%
On1c(-c2ccccc2)nc2ccccc21,8%,-15%,13,40,-22%
Cn1c(=O)c2c(ncn2CC(=O)OCC(=O)NCc2ccccc2Cl)n(C)c1=O,16%,1%,-3,19,2%
COc1cc(C(=O)N2CCN(S(=O)(=O)c3ccc(C)cc3)CC2)ccc1OCc1c(C)noc1C,.,2%,-3,23,4.1µM*
COc1cccc(/C(O)=C2/C(=O)C(=O)N(CCN(C)C)C2c2ccccn2)c1 (stereo not drawn),?,-4%,11,41,35%
O=C(O)c1ccc2c3c(cccc13)C(=O)N(c1cccc3ccccc13)C2=O,47%,3%,3,5,-3%
O=C(COc1ccc(Br)cc1)Nc1ccc(Cc2ccncc2)cc1,34%,3%,1,16,?
Cc1cc(C)nc(NC(=NCCc2c[nH]c3ccccc23)NC(=O)Nc2cccc([N+](=O)[O-])c2)n1,58%,0%,5,-6,3.3µM*
CC1=C(C(=O)OCc2cc(C)on2)N2C(=O)[C@@H](NC(=O)OCc3cc(C)on3)[C@H]2SC1,22%,.,.,.,-26%
Cc1ccc(C(O)c2nc3ccccc3n2C)cc1 (stereo not drawn),?,-8%,-4,-2,-19%
Cc1c2c(n3c(nc4ccccc43)c1C#N)N(c1ccccc1)CC2,0.66µM*,0%,6,-46,2.1µM*
Cn1ccc(-c2ccccc2)n1,1.7µM*,-11%,19*,13,4%
Oc1ccc(Cl)cc1CNCc1cccc2ccccc12,0.93µM*,.,.,.,0.41µM*
Nc1c(C(=O)N2CCCCC2)sc2nc3c(cc12)CCCC3,0%,2%,50*,108*,199%
